Assay results: PubChem BioAssay (EPA / NIEHS)
Calls of active or inactive are those of the source. Rule for the calls: active = hit-call score of the fitted dose curve at least 0.9, where 1 is the maximum; inactive = score below 0.9.

Columns and labels:
[1] = ATG_E_Box_CIS: Attagene CIS-FACTORIAL HepG2 Assay for human Enhancer Box (E-box) (AID 2282936); settings: HepG2 E-box cis-reporter transcription, actives raise or lower the signal
Procedure, shortened: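 Cells: HepG2 (human liver), transient MRTU transfection. Exposure 24 h. RNA → oligo(dT) RT → PCR → 6-FAM label → HpaI → CE. Activity fitted both directions relative to DMSO.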

[2] = ATG_EGR_CIS: Attagene CIS-FACTORIAL HepG2 Assay for human Early Growth Response 1 (EGR1) (AID 2282938); settings: HepG2 Attagene CIS-FACTORIAL EGR reporter mRNA; actives raise or lower the signal
Procedure, shortened: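 Read-out: fluorescent reporter-mRNA fragments resolved by capillary electrophoresis after RT-PCR, 24 h post-dose in transiently transfected HepG2. Endogenous transcription-factor activity reported via cis-element-regulated reporter units; gain or loss fitted relative to DMSO.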

[3] = ATG_M_19_CIS: Attagene CIS-FACTORIAL HepG2 Assay for M19 Transcription Factor (Internal Marker) (AID 2282939); settings: HepG2 Attagene CIS-FACTORIAL M19 internal marker reporter; actives raise or lower the signal
Procedure, shortened: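 Readout: fluorescent reporter-transcript fragments by capillary electrophoresis after RT-PCR. Human HepG2 liver cells carried transfected MRTU constructs reporting endogenous transcription-factor activity; exposure 24 h. Gain or loss of signal fitted relative to DMSO.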

[4] = ATG_Ets_CIS: Attagene CIS-FACTORIAL HepG2 Assay for human Erythroblast Transformation Specific (ETS) (AID 2282941); settings: HepG2 ETS cis-reporter transcription, actives raise or lower the signal
Procedure, shortened: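 Human HepG2 hepatoma cells were transiently transfected with promoter-driven reporter constructs and treated for 24 hours. Reporter transcripts were quantified by RT-PCR with fluorescent primer extension; bidirectional curve fitting used DMSO as reference.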

[5] = target: Hepatocyte nuclear factor 3-beta (Homo sapiens) (UniProt Q9Y261); test: ATG_FoxA2_CIS: Attagene CIS-FACTORIAL HepG2 Assay for human Forkhead box A2 (FOXA2) (AID 2282942); settings: HepG2 cis-reporter transcription factor activity, 24 h; actives raise or lower the signal
Procedure, shortened: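 Readout: fluorescent reporter transcripts resolved by capillary electrophoresis after RT-PCR. Transiently transfected HepG2, 24 h compound exposure, endogenous TF activity at cis promoter elements. Gain or loss of signal fitted relative to DMSO.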

[6] = ATG_FoxO_CIS: Attagene CIS-FACTORIAL HepG2 Assay for human Forkhead box O (FoxO) (AID 2282943); settings: HepG2 Attagene cis-reporter, FoxO element, mRNA; actives raise or lower the signal
Procedure, shortened: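 Human hepatoma HepG2 cells carry transiently introduced reporter transcription units controlled by cis promoter elements. Chemical treatment lasted 24 h, and mRNA signal was compared with DMSO.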

[7] = ATG_GATA_CIS: Attagene CIS-FACTORIAL HepG2 Assay for human GATA Binding Protein (AID 2282944); settings: HepG2 GATA cis-element reporter, Attagene multiplex mRNA; actives raise or lower the signal
Procedure, shortened: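 Read-out: fluorescent reporter mRNA fragments resolved by capillary electrophoresis after RT-PCR. Human liver HepG2 cells carried transiently transfected cis-regulated reporter constructs; chemicals incubated 24 h; gain or loss of signal fitted relative to DMSO.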

[8] = ATG_GLI_CIS: Attagene CIS-FACTORIAL HepG2 Assay for human Zinc Finger Protein GLI1 (AID 2282945); settings: HepG2, Attagene cis-factorial reporter mRNA, GLI element; actives raise or lower the signal
Procedure, shortened: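 Bidirectional curve fits relative to DMSO, using reporter mRNA levels from RT-PCR plus capillary electrophoresis. Cells were HepG2 transiently carrying cis-regulated reporter constructs, harvested 24 h after dosing.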

[9] = target: Bile acid receptor (Homo sapiens) (UniProt Q96RI1); test: ATG_IR1_CIS: Attagene CIS-FACTORIAL HepG2 Assay for human Nuclear Receptor Subfamily 1 Group H Member 4 (NR1H4), IR1 submotif (AID 2282946); settings: IR1 reporter transcription, actives raise or lower the signal
Procedure, shortened: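 Cells (human HepG2) carry transiently transfected cis-promoter reporter transcription units. Compounds are incubated 24 h, total RNA is reverse-transcribed and amplified, and labelled fragments are resolved by capillary electrophoresis. Curves use DMSO as baseline.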

[10] = ATG_GRE_CIS: Attagene CIS-FACTORIAL HepG2 Assay for human Glucocorticoid Response Elements (GRE) (AID 2282947); settings: HepG2 GRE cis-reporter, Attagene multiplex mRNA; actives raise or lower the signal
Procedure, shortened: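 Transient MRTU transfection of human HepG2 liver cells; cis-regulated reporters report endogenous factors. 24 h dosing → RNA isolation → RT-PCR → 6-FAM primer extension → HpaI cut → CE fragment analysis. Bidirectional fit, DMSO negative control.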

[11] = ATG_ISRE_CIS: Attagene CIS-FACTORIAL HepG2 Assay for human Interferon Regulatory Factor 1 (IRF1) binding to an Interferon-Stimulated Response Element (ISRE) (AID 2282948); settings: HepG2 ISRE cis-reporter (Attagene), mRNA transcription readout; actives raise or lower the signal
Procedure, shortened: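 Cell-based cis-reporter assay; HepG2; 24 h exposure; reporter mRNA by RT-PCR plus capillary electrophoresis fluorescence; activity in either direction scored relative to DMSO.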

[12] = ATG_M_32_CIS: Attagene CIS-FACTORIAL HepG2 Assay for M32 Transcription Factor (Internal Marker) (AID 2282949); settings: HepG2 Attagene cis-factorial M32 reporter, mRNA; actives raise or lower the signal;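 note: background control marker of the multiplexed CIS panel rather than a real target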
Procedure, shortened: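 Fluorescent capillary electrophoresis peaks of HpaI-digested, FAM-labelled RT-PCR reporter products give the signal. Source: transiently transfected human liver HepG2 cells, 24 h after chemical dosing; bidirectional fitting against DMSO.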

[13] = ATG_M_06_CIS: Attagene CIS-FACTORIAL HepG2 Assay for M06 Transcription Factor (Internal Marker) (AID 2282950); settings: HepG2 Attagene CIS-FACTORIAL M06 internal marker reporter; actives raise or lower the signal
Procedure, shortened: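 Terse: HepG2, transient MRTU transfection (FuGene 6), 24 h dosing; total RNA, oligo(dT) RT, PCR, FAM label, HpaI cut, capillary electrophoresis; bidirectional fit vs DMSO baseline; background-control endpoint.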

[14] = target: Hypoxia-inducible factor 1-alpha (Homo sapiens) (UniProt Q16665); test: ATG_HIF1a_CIS: Attagene CIS-FACTORIAL HepG2 Assay for human Hypoxia Inducible Factor 1 (HIF1A) (AID 2282951); settings: HepG2 Attagene cis-factorial HIF1a reporter transcription; actives raise or lower the signal
Procedure, shortened: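 RT-PCR/capillary electrophoresis fluorescence readout of reporter transcripts from endogenous-TF-driven cis elements in transfected HepG2 cells, 24 h exposure; activity fitted in both directions against DMSO controls.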

[15] = target: Hepatocyte nuclear factor 6 (Homo sapiens) (UniProt Q9UBC0); test: ATG_HNF6_CIS: Attagene CIS-FACTORIAL HepG2 Assay for human Hepatocyte Nuclear Factor 6 (HNF6) (AID 2282952); settings: HepG2 Attagene cis-factorial HNF6 reporter transcription; actives raise or lower the signal
Procedure, shortened: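 Reporter mRNA induction or loss in HepG2 after 24 h exposure; transient cis-MRTU transfection; fragments quantified by capillary electrophoresis; bidirectional analysis, DMSO as negative control.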

[16] = target: Heat shock factor protein 1 (Homo sapiens) (UniProt Q00613); test: ATG_HSE_CIS: Attagene CIS-FACTORIAL HepG2 Assay for human Heat Shock Transcription Factor 1 (HSE) (AID 2282953); settings: HepG2 HSE cis-reporter, Attagene RNA transcription; actives raise or lower the signal
Procedure, shortened: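 Read-out: fluorescence of reporter-specific RT-PCR fragments separated by capillary electrophoresis. HepG2 carrying transfected cis-element reporter units; 24 h dosing; activity fitted in both directions relative to DMSO baseline.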

[17] = ATG_MRE_CIS: Attagene CIS-FACTORIAL HepG2 Assay for human Metal Responsive Element (MRE) (AID 2282954); settings: HepG2 MRE cis-reporter transcription, Attagene multiplex; actives raise or lower the signal
Procedure, shortened: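 Transient MRTU transfection of HepG2 (FuGene 6); 24 h dosing; total RNA → oligo(dT) RT, PCR, 6-FAM primer extension, HpaI cut, CE. Bidirectional fit vs DMSO.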

[18] = ATG_M_61_CIS: Attagene CIS-FACTORIAL HepG2 Assay for M61 Transcription Factor (Internal Marker) (AID 2282937); settings: HepG2 Attagene CIS-FACTORIAL M61 internal marker reporter; actives raise or lower the signal
Procedure, shortened: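 Readout: fluorescent reporter mRNA fragments resolved by capillary electrophoresis after RT-PCR. Transiently transfected human HepG2 cells carried MRTU constructs reporting endogenous TF activity; 24 h chemical exposure; gain or loss of signal fitted relative to DMSO.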

[19] = ATG_PBREM_CIS: Attagene CIS-FACTORIAL HepG2 Assay for human Phenobarbital-responsive Enhancer Module (PBREM) (AID 2282955); settings: HepG2 PBREM cis-reporter, Attagene multiplexed transcription; actives raise or lower the signal
Procedure, shortened: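 Reporter mRNA read by RT-PCR, 6-FAM primer extension, HpaI digestion and capillary electrophoresis. Transfected HepG2 cells, 24 h compound exposure. Gain or loss of signal fitted bidirectionally relative to DMSO baseline.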

Chain of Bile acid receptor (Homo sapiens) (Q96RI1 whole entry, looked up, the tested form may be a part): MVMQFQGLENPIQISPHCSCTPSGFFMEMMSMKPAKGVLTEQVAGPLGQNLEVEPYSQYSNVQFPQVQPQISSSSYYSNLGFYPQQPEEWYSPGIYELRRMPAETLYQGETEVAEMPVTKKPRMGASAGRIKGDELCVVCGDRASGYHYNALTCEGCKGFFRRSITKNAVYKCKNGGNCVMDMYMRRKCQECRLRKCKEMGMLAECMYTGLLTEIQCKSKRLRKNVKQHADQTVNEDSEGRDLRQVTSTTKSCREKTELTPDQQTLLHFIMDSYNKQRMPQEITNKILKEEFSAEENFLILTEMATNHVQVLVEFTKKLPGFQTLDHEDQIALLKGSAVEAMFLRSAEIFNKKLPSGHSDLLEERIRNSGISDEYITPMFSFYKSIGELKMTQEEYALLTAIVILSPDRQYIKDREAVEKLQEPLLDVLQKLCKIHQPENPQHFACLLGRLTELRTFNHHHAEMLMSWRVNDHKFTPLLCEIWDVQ
Chain of Heat shock factor protein 1 (Homo sapiens) (Q00613 whole entry, looked up, the tested form may be a part): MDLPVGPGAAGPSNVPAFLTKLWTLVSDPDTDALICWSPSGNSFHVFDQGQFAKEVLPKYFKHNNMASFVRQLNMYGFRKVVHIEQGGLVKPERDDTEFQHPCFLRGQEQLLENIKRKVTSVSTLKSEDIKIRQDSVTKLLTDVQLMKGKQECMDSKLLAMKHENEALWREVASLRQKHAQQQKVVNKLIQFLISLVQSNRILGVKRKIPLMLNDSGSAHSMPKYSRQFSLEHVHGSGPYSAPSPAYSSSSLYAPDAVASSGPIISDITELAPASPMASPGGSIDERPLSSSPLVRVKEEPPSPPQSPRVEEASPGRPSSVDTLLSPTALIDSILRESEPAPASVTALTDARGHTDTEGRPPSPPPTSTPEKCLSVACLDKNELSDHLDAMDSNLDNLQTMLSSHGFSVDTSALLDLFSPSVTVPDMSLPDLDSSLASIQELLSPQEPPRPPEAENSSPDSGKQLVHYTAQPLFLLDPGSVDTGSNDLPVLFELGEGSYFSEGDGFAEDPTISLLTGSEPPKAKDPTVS
Chain of Hypoxia-inducible factor 1-alpha (Homo sapiens) (Q16665 whole entry, looked up): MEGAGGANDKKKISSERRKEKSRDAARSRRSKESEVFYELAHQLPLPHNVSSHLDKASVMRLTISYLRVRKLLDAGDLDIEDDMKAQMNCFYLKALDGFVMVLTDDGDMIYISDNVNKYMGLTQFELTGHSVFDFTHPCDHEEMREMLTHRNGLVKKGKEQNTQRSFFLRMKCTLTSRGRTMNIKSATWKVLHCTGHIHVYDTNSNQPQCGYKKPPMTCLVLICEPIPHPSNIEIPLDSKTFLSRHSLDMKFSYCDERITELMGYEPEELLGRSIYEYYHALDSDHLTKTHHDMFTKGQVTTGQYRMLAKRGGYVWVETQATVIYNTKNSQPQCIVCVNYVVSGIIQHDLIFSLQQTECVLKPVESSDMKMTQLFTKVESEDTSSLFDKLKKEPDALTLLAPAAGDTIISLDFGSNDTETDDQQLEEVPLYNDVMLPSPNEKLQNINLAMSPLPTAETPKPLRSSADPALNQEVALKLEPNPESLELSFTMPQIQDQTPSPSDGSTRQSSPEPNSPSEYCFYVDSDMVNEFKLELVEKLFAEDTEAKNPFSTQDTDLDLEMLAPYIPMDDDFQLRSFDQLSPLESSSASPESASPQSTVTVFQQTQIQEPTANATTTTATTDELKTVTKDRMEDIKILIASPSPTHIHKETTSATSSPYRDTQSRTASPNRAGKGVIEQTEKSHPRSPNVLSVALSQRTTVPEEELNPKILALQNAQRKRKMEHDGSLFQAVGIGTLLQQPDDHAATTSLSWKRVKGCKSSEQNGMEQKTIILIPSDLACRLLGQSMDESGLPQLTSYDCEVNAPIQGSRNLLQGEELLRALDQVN
Chain of Hepatocyte nuclear factor 6 (Homo sapiens) (Q9UBC0 whole entry, looked up, the tested form may be a part): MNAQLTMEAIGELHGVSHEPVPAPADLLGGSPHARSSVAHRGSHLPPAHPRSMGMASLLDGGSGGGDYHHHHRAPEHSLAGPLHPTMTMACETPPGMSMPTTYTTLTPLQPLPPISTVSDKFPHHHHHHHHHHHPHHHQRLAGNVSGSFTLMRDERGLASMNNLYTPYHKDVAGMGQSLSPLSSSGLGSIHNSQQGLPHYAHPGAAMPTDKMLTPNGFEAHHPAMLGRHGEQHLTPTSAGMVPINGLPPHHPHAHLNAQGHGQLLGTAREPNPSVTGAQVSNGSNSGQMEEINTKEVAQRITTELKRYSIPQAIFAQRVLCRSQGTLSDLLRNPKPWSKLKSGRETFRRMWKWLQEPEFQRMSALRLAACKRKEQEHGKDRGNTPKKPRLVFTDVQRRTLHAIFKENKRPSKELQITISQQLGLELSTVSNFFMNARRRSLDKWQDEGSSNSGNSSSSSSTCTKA
Chain of Hepatocyte nuclear factor 3-beta (Homo sapiens) (Q9Y261 whole entry, looked up): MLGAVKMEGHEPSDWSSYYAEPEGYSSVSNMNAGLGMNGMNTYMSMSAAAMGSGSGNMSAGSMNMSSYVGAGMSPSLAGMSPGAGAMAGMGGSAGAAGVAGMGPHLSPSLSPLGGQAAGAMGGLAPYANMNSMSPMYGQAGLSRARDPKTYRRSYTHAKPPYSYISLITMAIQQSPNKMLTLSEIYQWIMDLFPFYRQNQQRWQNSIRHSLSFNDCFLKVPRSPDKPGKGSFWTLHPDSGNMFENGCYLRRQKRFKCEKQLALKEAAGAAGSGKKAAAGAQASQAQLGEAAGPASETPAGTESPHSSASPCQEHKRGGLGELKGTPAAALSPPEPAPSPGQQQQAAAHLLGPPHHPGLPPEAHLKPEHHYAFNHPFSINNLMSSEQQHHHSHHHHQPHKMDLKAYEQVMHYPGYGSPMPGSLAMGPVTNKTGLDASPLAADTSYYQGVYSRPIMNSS

SMILES | outcome [1] | outcome [2] | outcome [3] | outcome [4] | outcome [5] | outcome [6] | outcome [7] | outcome [8] | outcome [9] | outcome [10] | outcome [11] | outcome [12] | outcome [13] | outcome [14] | outcome [15] | outcome [16] | outcome [17] | outcome [18] | outcome [19] | AC50 [1]
O=C(Nc1ccc([N+](=O)[O-])cc1)Nc1ccc([N+](=O)[O-])cc1 (tested in a mixture with another compound) | inactive | inactive | inactive | inactive | inactive | inactive | inactive | inactive | inactive | inactive | inactive | inactive | inactive | inactive | inactive | inactive | inactive |  |  | 
c1ccc(Oc2ccccc2)cc1 | inactive | inactive |  | inactive | inactive |  | inactive | inactive | inactive | inactive | inactive | inactive | inactive | inactive | inactive | inactive | inactive | inactive | inactive | 
CC(C)CCCCCCCCCCCCCCC(=O)O | inactive | inactive | inactive | inactive | inactive | inactive | inactive | inactive |  | inactive | inactive | inactive | inactive | inactive | inactive | inactive | inactive |  | inactive | 
O=C1c2ccccc2C(=O)c2c(O)ccc(O)c21 |  | inactive | inactive | inactive | inactive | inactive | inactive | inactive | inactive |  | inactive |  | inactive | inactive |  | inactive | inactive |  |  | 3.7 µM (active)
CC(C)=CCCC(C)CCOC=O (stereo unspecified) | inactive | inactive |  | inactive | inactive | inactive | inactive | inactive | inactive | inactive | inactive | inactive | inactive | inactive | inactive | inactive | inactive |  | inactive | 
C1CCCCC1 |  | inactive | inactive | inactive | inactive | inactive | inactive | inactive | inactive | inactive | inactive | inactive | inactive | inactive | inactive | inactive | inactive | inactive | inactive | 
CC=Cc1ccc(OCC)c(O)c1 |  | inactive | inactive | inactive | inactive | inactive | inactive |  |  | inactive | inactive | inactive | inactive | inactive | inactive | inactive | inactive | inactive | inactive | 
